# CYP2C9 activ: activators of human CYP2C9; P11712; recombinant CYP2C9, luciferin-H conversion, luminescence; stronger effect = higher value; factor 1 = untreated enzyme, 0 = blocked; activation factor at 5 µM; actives 1.4% (n = 96,000);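 active = activation factor of 2 or more for CYP2C9 at a 5 µM dose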;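 note: 0 = sulfaphenazole-blocked wells and 1 = vehicle-only wells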
# CYP2C19 activ: activators of human cytochrome P450 2C19 | P33261 | recombinant CYP2C19, luciferin-H EGE luminescence; stronger effect = higher value; 0 = fully inhibited enzyme, 1 = untreated enzyme | activation factor at 5 µM | 96,000 tested, under 10 active | AID 1025;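 active = activation factor of at least 2 at 5 µM in the primary screen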;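 note: 0 = wells with 2.5 mM tranylcypromine and 1 = vehicle-only wells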
# Target sequence (P33261 whole entry, looked up): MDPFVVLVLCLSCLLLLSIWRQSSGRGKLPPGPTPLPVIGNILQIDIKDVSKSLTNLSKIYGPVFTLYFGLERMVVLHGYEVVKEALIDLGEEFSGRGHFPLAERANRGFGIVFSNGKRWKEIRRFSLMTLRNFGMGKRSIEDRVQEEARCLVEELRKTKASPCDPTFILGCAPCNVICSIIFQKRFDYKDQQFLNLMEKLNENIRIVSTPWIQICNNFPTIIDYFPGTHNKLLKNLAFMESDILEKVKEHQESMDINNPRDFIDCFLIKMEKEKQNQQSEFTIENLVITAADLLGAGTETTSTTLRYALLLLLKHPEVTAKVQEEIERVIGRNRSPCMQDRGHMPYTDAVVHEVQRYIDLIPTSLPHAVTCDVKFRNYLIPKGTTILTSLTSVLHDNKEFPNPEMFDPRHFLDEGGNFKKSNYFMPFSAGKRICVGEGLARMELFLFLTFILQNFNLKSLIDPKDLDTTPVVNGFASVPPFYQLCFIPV
# CYP2C19 inhib: inhibitors of human CYP2C19. actives 21% (n = 96,000). P33261. CYP2C19 Supersomes, luciferin-H EGE luminescence, 30 min. inhibition, % at 5 µM;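 active = CYP2C19 inhibition above a set limit at 5 µM in the primary screen, cut at about 50% in these data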;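 note: plate controls were negative control wells for no effect and 2.5 mM tranylcypromine positive control for full effect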
# Measles CPE: protection of cells from measles virus; AID 841; actives 1.5% (n = 140,000); protection (pct of control), % at 4 µM; Measles virus-infected cells, CPE protection, absorbance; in the data active = protection mostly above about 24%, no sharp cut-off; inactive = mostly below about 26%
# CYP2C9 inhib: inhibitors of human CYP2C9; inhibition, % at 5 µM; actives 20% (n = 96,000); P11712; CYP2C9 Supersomes, luciferin-H conversion, luminescence; AID 777;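 active = blocking of liver enzyme CYP2C9 beyond about 50% at 5 µM, limit read from the data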
# * = called active by the depositor; . = not tested or not shown. Sampled rows, rich in hits. Any-hit rate of the full collection: about 22%.
SMILES,CYP2C9 activ,CYP2C19 activ,CYP2C19 inhib,Measles CPE,CYP2C9 inhib
c1cc2ccc3ccc(-n4cnnn4)c4ccc(c1)c2c34,1.4,0.6,42,16,-35
CC12CCC(C(=O)Nc3ccc(SC(F)F)cc3)(CC1=O)C2(C)C (configuration not stated),0.8,0.9,9,6,24
CCn1nc(C(=O)Nc2ccccc2C)c(Cl)c1Cl,0.5,0.5,48,3,55*
COC(=O)c1nn(-c2ccc3c(c2)CCN3C(C)=O)cc1O,0.9,0.3,68*,15,10
O=C(c1ccc(COc2ccc(Br)cc2)o1)N1N=C(C(F)F)CC1(O)C(F)F (configuration not stated),.,.,.,13,.
COc1ccc(C)cc1S(=O)(=O)N1CCC(C)CC1,1.4,0.7,32,6,-37
Cc1ccc(-n2c(CNc3ccc(F)cc3)nnc2SCC(=O)NCc2ccco2)cc1,0.4,0.7,35,1,61*
Cc1ccc(CNc2ncc(-c3ccc4c(c3)OCO4)n2C)cc1,0.3,0.3,69*,11,74*
CC1CCN(c2nc3c(c(=O)[nH]c(=O)n3C)n2Cc2ccccc2)CC1,0.8,0.8,22,8,17
CN(C)c1ccc(Nc2nc(-c3cccnc3)cs2)cc1,0.5,0.2,81*,4,46
CCOC(=O)C1CCN(Cc2ccc(F)c(Br)c2)CC1,0.5,0.4,63*,7,50
c1ccc2c(c1)oc1c(Nc3ccc4c(c3)OCCO4)ncnc12,1.1,0.8,20,7,-6
Cc1ccccc1-c1nn2c(-c3ccccc3)nnc2s1,0.4,0.1,87*,7,56*
COc1ccccc1N1CCN(CCc2n[nH]c(=S)n2-c2ccccc2)CC1,1.2,1.2,-21,2,-20
O=C(Nc1ccccc1Cc1ccccc1)C1CC(=O)N(c2ccc3c(c2)OCCO3)C1 (configuration not stated),0.2,0.4,64*,6,76*
COc1ccc(/C=N/NC(=O)c2ccoc2C)cc1COc1c(C)cccc1C,0.5,0.8,18,.,48
O=C(OCCN1CCN(c2ncc(C(F)(F)F)cc2Cl)CC1)c1ccc(Cl)cc1,0.3,0.9,14,6,67*
CCCn1nnc(NC(=O)c2ccc(Br)cc2)n1,0.9,0.4,56*,6,15
COc1ccc(C2/C(=C(/O)c3ccccc3)C(=O)C(=O)N2C)cc1 (configuration not stated),0.9,1.1,-9,2,8
Cc1ccc(NC(=S)NCCC(c2ccccc2)c2ccccc2)c(C)c1,0.4,0.4,61*,4,59*
O=C(c1cccn2c(=O)c3cc(Cl)ccc3nc12)N1CCOCC1,0.8,0.8,17,5,23
O=C(CSc1cn(CCNC(=O)c2cccs2)c2ccccc12)NCc1ccccc1,0,0.1,86*,28,98*
CCNC(=S)NCc1ccc2[nH]c(C)cc2c1,.,.,.,15,.
Cc1[nH]c2ccccc2c1Cc1n[nH]c(=S)n1C,.,.,.,8,.
COc1ccc(S(=O)(=O)N(C)CC(=O)Nc2c(F)cccc2F)cc1,1.8,0.2,80*,4,-84
SMILES,CYP2C9 activ,CYP2C19 activ,CYP2C19 inhib,Measles CPE,CYP2C9 inhib
COc1ccc(-c2nc(CSCC(=O)NCc3ccc4c(c3)OCO4)c(C)o2)cc1OC,0.5,0.3,65*,2,53*
CCOC(=O)C1=C(C)N(C)C(=S)NC1c1ccccc1 (configuration not stated),.,.,.,7,.
CCc1ccc(C(=O)COC(=O)C(Cc2ccccc2)NC(=O)c2ccc(Cl)cc2)cc1 (configuration not stated),0.8,1,4,45*,23
CSc1nc(C)c(CCOCc2ccccc2)c(=O)[nH]1,0.5,0.3,69*,13,49
COc1ccc(S(=O)(=O)N2CC3C4C=CC(C4)C3C2)cc1 (configuration not stated),0.8,0.4,58*,2,22
Cc1ccc(S(=O)(=O)Cc2ccc(C(=O)N3CCN(c4cc(C)ccc4C)CC3)o2)cc1,0.9,1,-2,5,6
O=C(CNS(=O)(=O)c1cccs1)N1CCc2ccccc2C1,1.1,0.5,53*,25,-13
COc1cccc(C(=O)O/N=C(\N)c2ccc([N+](=O)[O-])cc2)c1,2*,0.9,12,3,-96
Cc1c(Nc2nc(-c3ccc(Cl)cc3)cs2)c(=O)n(-c2ccccc2)n1C,.,.,.,10,.
O=C(c1ccco1)N1CCN(CCCCOc2ccc(F)cc2)CC1,.,.,.,1,.
O=C1Nc2ccccc2C1(c1ccccc1)c1ccccc1,0.3,0.3,72*,52*,74*
Cc1ccccc1NC(=O)c1cnc2ccccn2c1=O,1,0.8,20,4,5
CCN(CC)CCOC(=O)c1c(C)n(C)c2ccc(OC)cc12,1.1,1.1,-6,2,-5
CCN(Cc1ccccc1)C(=O)Cn1cnc2c1c(=O)n(C)c(=O)n2C,1,0.8,24,9,-3
Cc1ccc(CSc2nnc([C@@H]3CCCN3)o2)cc1,0.9,0.5,50*,19,8
Cc1ccccc1N1C(=O)CC1(C#N)c1ccc(OCc2ccccc2)cc1 (configuration not stated),.,.,.,20,.
COCCN1Cc2cccc(C(=O)NCc3ccccn3)c2C1=O,0.9,0.6,43,10,14
c1ccc(-n2c(-c3ccncc3)nnc2-c2ccco2)cc1,0.5,0.2,80*,20,50
COc1ccc2[nH]c(C)c(CCN(Cc3cccs3)C(=S)Nc3cccc(F)c3)c2c1,0,0.2,78*,4,98*
Cc1ccc2cccc(NC(=S)NC(=O)c3ccccc3)c2n1,2.7*,0.8,16,23,-168
Cc1ccccc1NC(=S)NCCc1c[nH]c2ccccc12,.,.,.,16,.
Nn1c(SCC(=O)Nc2ccc3c(c2)OCCO3)nnc1C(F)(F)F,0.8,1,2,13,16
O=C(C1CCN(S(=O)(=O)Cc2ccccc2)CC1)N1CCN(c2ncccn2)CC1,0.8,1,2,29,21
COc1ccc(C(=O)NCCC2=CCCCC2)cc1OC,1.1,0.3,66*,15,-7
COc1ccc(C=Nc2cccc3c(=O)[nH][nH]c(=O)c23)c2ccccc12,0.2,0.6,42,9,79*
SMILES,CYP2C9 activ,CYP2C19 activ,CYP2C19 inhib,Measles CPE,CYP2C9 inhib
COc1cccc(C(=O)N/N=C2\SCC(=O)N2Cc2ccc3c(c2)OCO3)c1,0.1,0.7,34,2,88*
COC(=O)c1ccc(CSc2ncnc3sc(C)c(C)c23)o1,0.9,0.8,20,9,6
CCOC(=O)C1CCCN(S(=O)(=O)c2ccc(F)c(C(=O)Nc3ccc(F)c(F)c3)c2)C1 (configuration not stated),0.4,0.4,59*,1,60*
N#Cc1nc(-c2ccc(F)cc2)oc1NCc1ccccc1,0.6,0.8,18,10,40
CCC(C(=O)Nc1ccccc1)c1ccccc1 (configuration not stated),.,.,.,15,.
CCC(C)NC(=O)CSC1=Nc2ccccc2C2=NC(CC(=O)NCc3ccc(F)cc3)C(=O)N12 (configuration not stated),0.9,1.1,-14,3,6
CCOC(=O)c1ccc2c(c1)nc(SCc1cn3ccsc3n1)n2CC,0.5,0.7,28,10,52*

# Compound activity as filed in PubChem.
